Rows were chosen to be rich in hits. Some 12% of all compounds tested hit in one or more screens of this group.
Pf growth 96h – Primary qHTS for delayed death inhibitors of the malarial parasite plastid, 96 hour incubation. Potency, µM (doses to about 28.7 µM), without a hit: at the top dose activity change, negative = inhibition, hits mostly inhibitors. P. falciparum luciferase reporter growth, 96 h. 320,000 tested, 6.9% active; note: % is set by controls: 0 for no effect and ±100 for the full control effect
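Readout is luminescence from an integrated firefly luciferase in P. falciparum. Red cells, 2% hematocrit and 0.05% parasitemia final, were cultured with compound through two parasite generations (96 hours) at 37 C, 5% CO2.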
Sm TGR inh – qHTS Assay for the Inhibitors of Schistosoma Mansoni Peroxiredoxins; 360,000 tested, 3% active; AID 485364, 2010; Potency, µM (doses to about 114 µM), for inactives: top-dose activity change, negative = inhibition, hits mostly inhibitors; purified TGR, DTNB reduction, TNB absorbance 405 nm; note: % is set by controls: 0 for no effect and ±100 for the full control effect; nearly all actives have a fitted effect of over 60% in size
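TGR 20 nM + NADPH 100 uM (dispensed conc.), cpd preinc 15 min RT; start with NADPH (500 uM addition) then DTNB (15 mM addition). Kinetic TNB absorbance, 405 nm filter. Four-parameter Hill fit across titration.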
Pf growth 48h – Primary qHTS for delayed death inhibitors of the malarial parasite plastid, 48 hour incubation; 310,000 tested, 5.9% active; AID 504832, 2011; P. falciparum luciferase growth in erythrocytes, 48 h; Potency, µM (doses to about 28.7 µM), for the others: at the top dose activity change, negative = inhibition, hits mostly inhibitors; note: % is set by controls: 0 for no effect and ±100 for the full control effect
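Erythrocytes infected with P. falciparum carrying an integrated firefly luciferase reporter (2% hematocrit, 0.1% parasitemia final) were exposed to compounds in RPMI 1640 with 0.5% Albumax at 37 C, 5% CO2. Growth inhibition was scored as reduced luminescence.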
SARS PLpro yeast – qHTS of Yeast-based Assay for SARS-CoV PLP; 330,000 tested, 0.19% active; S. cerevisiae expressing SARS-CoV PLpro, growth rescue; Potency, µM (highest dose often 32.9 µM), for the others: top-dose activity, positive = growth rescue, actives largely listed as activators; calls by dose curve; note: 0% is about no effect; nearly all actives have a fitted effect of over 55% in size
An asterisk follows results filed as active. Unless noted, calls come from the whole dose curve; as a rule, active = well fitted curve in the direction sought with a large enough effect; inconclusive = small, poorly fitted or top-dose-only effect, or another doubt; inactive = no such curve, though single readings can be large; an effect the other way counts as inactive or inconclusive. Potency is the fitted concentration of half-maximal effect.

For Cc1cccc(SC2CCN(Cc3nc(CC4CC4)no3)CC2)c1 the results were Pf growth 96h -5%, Sm TGR inh 1%, Pf growth 48h 12% and SARS PLpro yeast -1%.
Screening COC(=O)c1ccc(CSc2nc3c(cnn3-c3ccc(Cl)cc3)c(=O)[nH]2)o1 returned Pf growth 96h 6.6µM*, Sm TGR inh 6%, Pf growth 48h 1% and SARS PLpro yeast -4%.
Screening CCOc1ccc(OCC)c(Nc2nc3ccc(Cl)cc3n3cnnc23)c1 returned Sm TGR inh 10%.
For CC(C)(C)c1ccc(-c2n[nH]c(=S)n2-c2ccccc2)cc1 the results were Pf growth 96h 2.9µM*, Sm TGR inh -1%, Pf growth 48h 310% and SARS PLpro yeast -4%.
O=C(CBr)N1CCc2ccccc2C(c2ccccc2)C1 (centres undefined) was read as Pf growth 96h 28%, Sm TGR inh 3.5µM*, Pf growth 48h 7% and SARS PLpro yeast -2%.
Cc1n(CC(O)COC2CCCCC2)c2ccccc2[n+]1C (centres undefined) was read as Pf growth 96h 27%, Sm TGR inh 0%, Pf growth 48h 6.6µM* and SARS PLpro yeast 16%.
`Cc1cc(=O)oc(C)c1C(=O)Nc1ccc2ncccc2c1` gave Sm TGR inh -2%, Pf growth 48h 9.3µM* and SARS PLpro yeast 2%.
For N#Cc1sc2nc(-c3ccccc3)cc(-c3ccco3)c2c1N the results were Pf growth 96h 6%, Sm TGR inh 40µM*, Pf growth 48h inconclusive and SARS PLpro yeast -18%.
Screening Cc1ccccc1N1CCN(S(=O)(=O)c2nnc(NC(=O)c3ccco3)s2)CC1 returned Pf growth 96h inconclusive, Sm TGR inh -31%, Pf growth 48h 10% and SARS PLpro yeast -11%.
For O=C(c1ccco1)N(CCC(c1ccccc1)c1ccco1)Cc1ccc(F)cc1 (centres undefined) the results were Pf growth 96h inconclusive, Sm TGR inh -5%, Pf growth 48h inconclusive and SARS PLpro yeast -21%.
Screening COc1ccc(-n2c(CCc3ccccc3)nnc2SCC(=O)c2ccc(Cl)cc2)cc1 returned Pf growth 96h inconclusive, Sm TGR inh -7%, Pf growth 48h 13µM* and SARS PLpro yeast 4%.
Cc1cccc(Nc2nc(NCC3CCCO3)nc(N)c2[N+](=O)[O-])c1 (centres undefined) was read as Pf growth 96h inconclusive, Sm TGR inh 8%, Pf growth 48h 1% and SARS PLpro yeast 1%.
`Cc1ccccc1OCC(=O)Nc1ccccc1-c1ccccc1NC(=O)COc1ccccc1C` gave Pf growth 96h 9.3µM*, Sm TGR inh -15%, Pf growth 48h 8.3µM* and SARS PLpro yeast 5%.
Screening Cc1ccc(S(=O)(=O)NCCc2nnc3ccc(SCC(=O)Nc4ccc(OC(F)(F)F)cc4)nn23)cc1 returned Sm TGR inh 6%.
Screening Nc1c(N2CCCC2)cc(Cl)c2nonc12 returned Pf growth 96h inconclusive, Sm TGR inh 56µM*, Pf growth 48h inconclusive and SARS PLpro yeast -21%.
COc1cc(/C=C(\C#N)c2nc3ccccc3[nH]2)ccc1OCc1cccc(C(F)(F)F)c1 was read as Sm TGR inh 2%.
Screening COc1cc(Cn2ccnc2)c(OC)cc1Cn1ccnc1 returned Pf growth 96h inconclusive, Sm TGR inh 5%, Pf growth 48h 9.3µM* and SARS PLpro yeast -2%.
`Cc1ccc2c(c1)[C@@H]1CN(C)CC[C@@H]1N2S(=O)(=O)c1ccc([N+](=O)[O-])cc1` gave Pf growth 96h inconclusive, Sm TGR inh -5%, Pf growth 48h inconclusive and SARS PLpro yeast -3%.
O=C1CC(N2CCC(c3nc4ccccc4o3)CC2)C(=O)N1Cc1cccs1 (centres undefined) was read as Pf growth 96h -1%, Sm TGR inh 50µM*, Pf growth 48h 0% and SARS PLpro yeast -10%.
`CCOc1ccc(S(=O)(=O)N(CC)CC(=O)NCc2cccnc2)cc1` gave Pf growth 96h 12µM*, Sm TGR inh -3%, Pf growth 48h 8% and SARS PLpro yeast 2%.
For Cc1cc2cc(CNC(=O)c3ccc4c(c3)OCO4)ccc2[nH]1 the results were Pf growth 96h 45%, Sm TGR inh -10%, Pf growth 48h 7% and SARS PLpro yeast -5%.
COC(=O)c1cc2sc(Cl)cc2n1Cc1c(C)cc(C)cc1C was read as Sm TGR inh 7%.
`O=C(NCc1cccnc1)c1ccc(NS(=O)(=O)c2ccccc2)cc1` gave Pf growth 96h 21%, Sm TGR inh -1%, Pf growth 48h -21% and SARS PLpro yeast inconclusive.
N=c1n(CCN2CCOCC2)c2ccccc2n1CC(=O)c1cccc([N+](=O)[O-])c1 was read as Pf growth 96h inconclusive, Sm TGR inh 0%, Pf growth 48h inconclusive and SARS PLpro yeast -2%.
For Cc1ccc(O)c(NC(=O)CCS(=O)(=O)c2nc(-c3cccs3)cc(C(F)(F)F)n2)c1 the results were Sm TGR inh 18µM*.
Screening O=C(Nc1ccc(C(=O)N2CCCCC2)cc1)c1ccc([N+](=O)[O-])cc1 returned Pf growth 96h 6%, Sm TGR inh -6%, Pf growth 48h inconclusive and SARS PLpro yeast 9%.
Screening COc1ccc(NC(=O)CCOc2ccccc2C)cc1S(=O)(=O)N1CCCCC1 returned Pf growth 96h inconclusive, Sm TGR inh 0%, Pf growth 48h 12µM* and SARS PLpro yeast 3%.
`CCOc1ccc(/C=C2\SC(=S)NC2=O)cc1OC` gave Pf growth 96h 13µM*, Sm TGR inh -8%, Pf growth 48h -11% and SARS PLpro yeast -4%.
For Cc1ccc(-c2ccc(=O)n(CC(=O)N3CCN(c4cccc(C)c4)C(C)C3)n2)cc1 (centres undefined) the results were Pf growth 96h 12µM*, Sm TGR inh 7%, Pf growth 48h 46% and SARS PLpro yeast -6%.
For COc1ccc2cc(CNc3ccccc3)c(=O)n(CC(=O)Nc3ccc(C)cc3C)c2c1 the results were Sm TGR inh -4%.
`Cc1ccc(N=C(NO)c2nonc2N)c(C)c1` gave Pf growth 96h 34%, Sm TGR inh 8%, Pf growth 48h 11% and SARS PLpro yeast -6%.
For O=C(c1ccc(COc2ccccc2Cl)o1)N1CCCC1 the results were Pf growth 96h inconclusive, Sm TGR inh inconclusive, Pf growth 48h -4% and SARS PLpro yeast -10%.
For CC(=O)c1cccc(NC(=O)Nc2nc(C)cc(C)n2)c1 the results were Pf growth 96h inconclusive, Sm TGR inh -3% and Pf growth 48h 7%.
